Screening data (PubChem BioAssay)
Vaccinia Venus = qHTS for Stage-Specific Inhibitors of Vaccinia Orthopoxvirus: Venus Reporter Primary qHTS; Vaccinia virus Venus reporter expression, fluorescence; Potency, µM (series often up to 36.5 µM), for the others: at the highest dose activity change, negative = inhibition, hits mostly inhibitors; 330,000 tested, 0.46% active; AID 720580, 2013; calls by dose curve; tested in A549 cells; note: potency is the fitted concentration of half-maximal effect; nearly all actives have a fitted effect of over 30% in size
HCMV antiviral = qHTS Assay for inhibitors of the human cytomegalovirus (HCMV). HFF cells, HCMV-luciferase reporter, 72 h; stronger effect = lower value. activity change, negative = inhibition, % at 57.5 µM. 410,000 tested, 4.5% active. AID 1259415, 2018; in the data active = activity change below about -60%; inconclusive = no clear call, values can overlap the other calls; inactive = above about -39%
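HFF cells seeded 16 h at 37C, treated with compounds, infected with luciferase-reporter HCMV at MOI 1 PFU/cell; luciferase read at 72 h post infection, normalized to buffer-only and Salinomycin controls.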
HCV inh = qHTS Assay for Inhibitors of Hepatitis C Virus (HCV); Potency, µM (titrated, usually from 41.8 µM), inactives show top-dose activity change, negative = inhibition, usual class: inhibitors; AID 651820, 2012; 340,000 tested, 3.4% active; Huh7.5.1 HCVcc-Cre infection, luciferase reporter, 44 h; active = well fitted inhibition curve with a large enough effect; inconclusive = small, poorly fitted or top-dose-only effect, or another doubt; inactive = no such curve, though single readings can be large or run the other way; note: potency is the fitted concentration of half-maximal effect
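HCVcc-Cre virus at an moi near 0.5 was added right after compound to cells cultured 4 h from seeding (1,000 cells/well). Luciferase activity was determined 44 h later, 15 min after substrate addition at RT.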
Vaccinia mCherry = qHTS for Stage-Specific Inhibitors of Vaccinia Orthopoxvirus: mCherry Reporter Primary qHTS; Vaccinia virus mCherry reporter infection, fluorescence; 310,000 tested, 0.63% active; Potency, µM (doses to about 36.5 µM), for inactives: at the top dose activity change, negative = inhibition, hits mostly inhibitors; AID 720579, 2013; calls by dose curve; tested in A549 cells; note: potency is the fitted concentration of half-maximal effect; nearly all actives have a fitted effect of over 35% in size
LASV entry inh = qHTS for Inhibitors of binding or entry into cells for Lassa Virus; Lassa virus pseudotype entry inhibition, cell reporter; Potency, µM (titrated, usually from 37.9 µM), for the others: at the top dose activity change, negative = inhibition, actives largely listed as inhibitors; 300,000 tested, 1.2% active; calls by dose curve; tested in HEK293 cells; note: potency is the fitted concentration of half-maximal effect; nearly all actives have a fitted effect of over 50% in size
MARV entry inh = qHTS for inhibitors of binding or entry into cells for Marburg Virus | Marburg virus pseudotyped entry inhibition, cell reporter | Potency, µM (doses to about 37.8 µM), without a hit: top-dose activity change, negative = inhibition, actives largely listed as inhibitors | 300,000 tested, 1.8% active | AID 540276, 2011; calls by dose curve; tested in HEK293 cells; note: potency is the fitted concentration of half-maximal effect
An asterisk follows results filed as active; i = inactive; ? = inconclusive; . = not tested or not shown; [ ] = another dose, or the depositor's remark. Shown are actives, neighbours in structure and some others; about 7.8% of the full set was active somewhere. % is set by controls: 0 for no effect and ±100 for the full control effect.

SMILES	Vaccinia Venus	HCMV antiviral	HCV inh	Vaccinia mCherry	LASV entry inh	MARV entry inh
O=C1/C(=C/c2ccccn2)COc2ccccc21	-8%	?	20%	-16%	?	?
O=C(NC1CC1)[C@@H]1C[C@@H](Sc2nc3ccccc3[nH]2)CN1CC1CCCCC1	-15%	.	.	-24%	.	.
Cc1ccn(-c2ccc([N+](=O)[O-])cc2)n1	.	-88*	6%	.	-11%	15%
Cc1cc(Nc2cccc(Cl)c2)nc2ccc(NC(=O)c3cccc(N(C)C)c3)cc12	-19%	-35	.	-25%	-14%[46.1 µM]	.
C/C(=N\Nc1cc(C)nc(-c2ccccc2O)n1)c1ccccc1	-18%	?	?	?	10%[46.1 µM]	-26%[46.1 µM]
c1cncc(C(c2nnnn2C2CCCCC2)N2CCCCC2)c1 (stereo not drawn)	-10%	-5	18%	-14%	0%[46.1 µM]	-9%[46.1 µM]
O=C(CSCc1ccc(F)cc1)N1CCc2c([nH]c3ccccc23)C1c1ccc(F)cc1 (stereo not drawn)	-24%	23	.	-25%	?	.
COc1ccc(N(Cc2ccccc2)C(=O)c2nc(S(C)(=O)=O)ncc2Cl)cc1	?	-101*	.	?	?	2%[46.1 µM]
CCOc1ccc(-c2nc(CSCC(=O)NCc3ccc(Cl)cc3)c(C)o2)cc1	?	-66*	.	?	-2%[46.1 µM]	.
Cc1ccc(S(=O)(=O)N2CCCCC2)cc1NC(=O)c1cncc(Br)c1	-28%	-9	-21%	-29%	?	?
C=CCN1c2ccccc2[C@]23C[C@@H](C(=O)OC)N(C(=O)Nc4ccccc4F)C2=NC(C(=O)OC)=C(C(=O)OC)[C@H]13	.	.	.	.	.	3%[14.2 µM]
Cc1cc(N/N=C/c2ccccc2)nc(N2CCOCC2)n1	-6%	19	?	-17%	6%	1.6µM*
CCCc1cc(OC)c2c(c1)OCO2	-11%	.	.	-18%	.	.
Cc1ccc(C2CC(c3cccs3)=NN2C(=O)CCl)cc1 (stereo not drawn)	-11%	-101*	2.8µM*	?	?	?
CC(=O)Nc1cccc(-c2ccnc3c2CC(C)(C(=O)NCCc2ccccc2)O3)c1 (stereo not drawn)	-23%	-88*	.	-10%	.	.
CCC(=O)Nc1cc(C(C)(C)C)ccc1C(C)=O	-6%	-10	10µM*	-14%	3%	-18%
CCOC(=O)c1cnc2c(ccc3ccccc32)c1NCCO	?	8	11µM*	.	1%	?
COC1=CC2C(=O)C(C(c3ccccc3)C2C)C1(C)O (stereo not drawn)	.	.	.	.	.	1%[14.2 µM]
Cc1ccc(C)c(CN2C(=O)c3ccccc3S(=O)(=O)c3ccc(C(=O)N4CCN(C)CC4)cc32)c1	-21%	-34	?	-22%	?	4%[46.1 µM]
OCC[C@H]1C[C@H](O)[C@@H](O)[C@]2(CCc3ccccc3CO2)O1	-19%	6	0.56µM*	-8%	.	.
COc1ccccc1N1CCN(c2nc(CNC(=O)c3ccccc3F)nc3ccccc23)CC1	7%	.	.	-15%	.	.
Cc1cccc(N2C(=O)CC(Sc3nccc(C)n3)C2=O)c1 (stereo not drawn)	-10%	-98*	-11%	i	-4%	11%
Cn1c(=O)c2c(nc(Cl)n2Cc2ccc(Cl)c(Cl)c2)n(C)c1=O	0%	27	?	i	-6%	1%
C[C@H]1[C@H]2CC[C@H]3[C@@H]4CC=C5C[C@@H](N(C)C)CC[C@]5(C)[C@H]4CC[C@]23CN1C	-11%	.	.	-1%	.	.
O=C(Nc1cc(S(=O)(=O)N2CCCCC2)ccc1Cl)c1ccccc1NS(=O)(=O)c1ccc(F)cc1	?	.	10µM*	?	3.5µM*	?
SMILES	Vaccinia Venus	HCMV antiviral	HCV inh	Vaccinia mCherry	LASV entry inh	MARV entry inh
COc1cc(NC(=O)Cn2ncc(Cl)c(Cl)c2=O)c(C)cc1[N+](=O)[O-]	?	-96*	?	?	?	7.1µM*
Cc1cc(N2CCOCC2)nc2ccc(NC(=O)CCC(=O)N3CCN(c4ccccc4)CC3)cc12	-5%	59	?	?	?	3%[46.1 µM]
NC(=S)N/N=C/c1cc([N+](=O)[O-])ccc1Cl	2.2µM*	10	-8%	?	.	.
COc1ccc(CCNC(=O)c2cnn(-c3nccc(-c4cccs4)n3)c2C)cc1OC	?	.	.	-13%	.	.
CCCn1nc(NC(=O)c2cccs2)c2cc3ccc(C)cc3nc21	.	-28	14µM*	.	.	.
CC(=O)Nc1ccc(C(=O)CSc2nc3ccccc3n2CC(=O)N2CCCC2)cc1	.	-29	4%	.	10%	1%
COc1cc2c(O)c3c(c(-c4ccc5c(c4)OCO5)c2cc1OC)C(=O)OC3	?	-96*	?	?	3.7µM*	2.3µM*
CC[C@H](OC(C)=O)C(C[C@H](C)N(C)C)(c1ccccc1)c1ccccc1	-16%	-86*	?	-7%	.	.
Cc1c(C(=O)Nc2cccnc2)oc2ccc(Br)cc12	?	51	?	?	?	5µM*
Cc1ccc(/C=N/N(Cc2ccccc2)c2ccccc2)o1	.	-17	?	.	.	.
C[C@@H]1CN([C@H](C)CO)C(=O)c2cc(Br)cnc2O[C@H]1CN(C)C(=O)Cc1ccncc1	1.3µM*	-6	.	?	.	.
Cc1csc2nc(COc3ccc(NC(=O)COc4ccc(F)cc4)cc3)cc(=O)n12	-12%	-20	.	-7%	-4%[46.1 µM]	-13%[46.1 µM]
CCCCCN(CCCCC)C(=O)[C@H](CCC(=O)O)NC(=O)c1ccc(Cl)c(Cl)c1	.	.	.	.	.	7%
O=C1Cc2cc(S(=O)(=O)N3CCN(c4ccccc4)CC3)ccc2N1	-7%	36	-27%	-4%	-11%[46.1 µM]	-7%[46.1 µM]
N#Cc1ccccc1CN1CCN(c2ncc(C(=O)NCc3ccco3)s2)C1=O	.	-24	.	.	.	.
C[C@H](CO)N1C[C@H](C)[C@H](CN(C)S(=O)(=O)c2cccs2)Oc2ccc(NC(=O)Nc3ccc4c(c3)OCO4)cc2CC1=O	?	-69*	-4%	-22%	.	.
Cc1cc(C)c2c(CN3CCN(Cc4ccccc4)CC3)cc(=O)oc2c1	.	-62*	?	.	.	.
Fc1ccc(-c2cc3nc(-c4ccccc4)cc(N4CCN(CCN5CCOCC5)CC4)n3n2)cc1	-13%	-71*	10µM*	-26%	-13%	?
CCSc1nc2c([nH]c3ccccc32)c(=O)n1-c1cccc(OC)c1	-14%	-63*	.	-15%	?	.
Cc1ccccc1Cn1nnc(-c2ccc(F)cc2)n1	-13%	-75*	-7%	-16%	?	10%[46.1 µM]
